# Data taken from PubChem BioAssay (NCATS).
# Calls of active or inactive are those of the source. The call rests on the fitted dose curve.
# Settings: Ebola virus entry cell assay, ratio channel
SMILES,AC50,outcome
Cc1ccc(-c2cc(C(F)(F)F)nn2-c2ccc(S(N)(=O)=O)cc2)cc1,11.2 µM (active),–
CC[C@@]1(O)C(=O)OCc2c1cc1n(c2=O)Cc2cc3c(CN(C)C)c(O)ccc3nc2-1,5.62 µM (active),–
Cc1cn([C@H]2C=C[C@@H](CO)O2)c(=O)[nH]c1=O,–,inactive
Nc1nc2c(ncn2COCCO)c(=O)[nH]1,–,inactive
Cc1cccc(C)c1OCC(C)N (stereo not given),–,inactive
CN(C)C(=N)N=C(N)N,–,inactive
OC(CCN1CCCC1)(c1ccccc1)C1CCCCC1 (stereo not given),20 µM (active),–
CC#C[C@]1(O)CC[C@H]2[C@@H]3CCC4=CC(=O)CCC4=C3[C@@H](c3ccc(N(C)C)cc3)C[C@@]21C,–,inactive
Cc1nc2n(c(=O)c1CCN1CCC(c3noc4cc(F)ccc34)CC1)CCC[C@H]2O,–,inactive
COCCCC/C(=N\OCCN)c1ccc(C(F)(F)F)cc1,–,inactive
CN1C[C@H]2c3ccccc3Oc3ccc(Cl)cc3[C@@H]2C1,17.8 µM (active),–
O[C@@H](c1cc(C(F)(F)F)nc2c(C(F)(F)F)cccc12)[C@H]1CCCCN1,5.62 µM (active),–
CC1(C)S[C@@H]2[C@H](NC(=O)C(C(=O)O)c3ccccc3)C(=O)N2[C@H]1C(=O)O (stereo not given in full),–,inactive
Nc1ccn([C@@H]2O[C@H](CO)[C@@H](O)C2(F)F)c(=O)n1,–,inactive
CCC(=O)O[C@H]1[C@H](O[C@@H]2[C@@H](C)[C@H](O[C@H]3C[C@@](C)(OC)[C@@H](O)[C@H](C)O3)[C@@H](C)C(=O)O[C@H](CC)[C@@](C)(O)[C@H](O)[C@@H](C)C(=O)[C@H](C)C[C@@]2(C)O)O[C@H](C)C[C@@H]1N(C)C,–,inactive
